This note sets out measurements from ChEMBL document CHEMBL4513216, “Probing the Open Global Health Chemical Diversity Library for Multistage-Active Starting Points for Next-Generation Antimalarials” (ACS Infect Dis, 2020).

In all, about 69,000 compounds went through this assay and about 8,600 (12%) showed an effect of 50% or more. This is one part of a sample in which strong results are shown more often than they occur.

The experiment deals with Plasmodium berghei. The experiment is described as follows: Screen against P. berghei liver stage (PbLuc), transformed with Luciferase, at 10uM. As to conditions: tested at 10 uM. Format: functional, HepG2.
For the molecule `CC(=O)c1cccc(NC(=O)NCCOCC2CC2)c1`, the INHIBITION is reported as -35.9%.

Consider `COc1ccc(CNC(=O)Nc2ccc(N3CCCC3)nc2)cc1O`, for which the INHIBITION was 26.4%.

Consider `Cc1cc(N2CCCC(O)(CN(C)C(=O)CCN)C2)c2cnccc2n1` (stereo not drawn), for which the INHIBITION was found to be -6.88%.

For `Cc1cccc2c1nc1n2[C@@H](CNC(=O)C2CCOCC2)COC1`, the INHIBITION was 43.4%.

On to `O=C(CSc1nnc[nH]1)NCc1cccs1`, for which the INHIBITION is -95.7%.

Turning to `COc1cccc(S(=O)(=O)NC(=O)CCC2CCCO2)c1` (stereo not drawn), the INHIBITION came out at -9.76%.

On to `O=C1CCC2(CCN(Cc3cscn3)CC2)CN1C1CCC(O)CC1` (stereo not drawn), for which the INHIBITION was -60.7%.

`CC(=O)N1CCC2(CC1)CN(CC1CC1)c1ccc(F)cc12`: the INHIBITION is 37.6%.

For `Fc1cnc(N2CCn3cc(CNc4ccccn4)nc3C2)nc1`, the INHIBITION is recorded as 47.2%.

Take `CCCn1ncc(C(=O)N(C)Cc2cc(C3CC3)[nH]n2)c1C`: the INHIBITION amounted to 40.6%.

As to `CC(C)n1ccnc1C1CCCN(c2cc(C(=O)NC3CC3)ccn2)C1` (stereo not drawn), the INHIBITION is listed as 31.2%.

For the molecule `COCC(=O)N1CCCC1c1csc(Nc2cnccn2)n1` (stereo not drawn), the INHIBITION is given as 44.1%.

For the molecule `Cc1ccc(CN2C[C@@H]3[C@@H](C(=O)NCC4CC4)CCS(=O)(=O)[C@@H]3C2)cc1`, the INHIBITION came to -21.1%.

For `CC(C)Cc1nc(CN(C)CCOc2ccc(F)cc2)no1`, the INHIBITION worked out at 59.4%.

For `O=C(C1CC=CC1)N1C[C@@H](OCc2cccnc2)[C@H]2OCCC[C@H]21`, the INHIBITION stood at 0.72%.

`CC(C)N(Cc1ccccc1)C(=O)c1cc(C2CCCN2C)ccn1` (stereo not drawn): the INHIBITION was -18.9%.

For `NC(=O)c1sc2ccccc2c1C1CCN(S(=O)(=O)N2CCOCC2)C1` (stereo not drawn), the INHIBITION was found to be -24.4%.

On to `O=C(NCCc1csc(-c2ccncc2)n1)C1CC(=O)N(C2CC2)C1` (stereo not drawn), for which the INHIBITION was 2.66%.

`Cc1nnc(NCc2cccc(OCC3CCCO3)c2)c(C#N)c1C` (stereo not drawn): the INHIBITION is 1.74%.

On to `O=S(=O)(Cc1c(F)cccc1F)NCCOc1cccnc1`, for which the INHIBITION is reported as 42.4%.

Take `COc1cccc([C@H]2CN(C(C)=O)[C@@H]3CCN(Cc4ccsc4)C[C@H]23)c1`: the INHIBITION came to 63.4%.

`CCc1cnc(NCC2OCCc3ccccc32)nc1` (stereo not drawn): the INHIBITION was 44.3%.

For `CC(C)C[C@H](NCc1cc(O)c2cccc(F)c2n1)C(N)=O`, the INHIBITION was found to be 3.03%.

For `CCN(CC)C(=O)CN(C)CCn1nc2ccccn2c1=O`, the INHIBITION was determined as -79.8%.

Turning to `Cc1noc(CN2CC=C(c3c[nH]c4ncccc34)CC2)n1`, the INHIBITION came to 74.7%.

As for `CCN(CC)c1ccc(C(=O)NCc2cccnc2-n2cncn2)cn1`, the INHIBITION is on record as 16.6%.

`CCc1nc(Cn2c(=O)n(CC)c3ccccc32)no1`: the INHIBITION is listed as 57.3%.

Take `Cc1noc(C)c1CN1C(=O)[C@@H]2CC[C@H]1CN(Cc1ccc(Cl)cc1)C2`: the INHIBITION is -48.1%.

With `O=C(CNCc1ccccc1Cn1cccn1)Nc1cnccn1`, the INHIBITION is reported as 38.5%.

Take `NC(=O)C1CCN(C(=O)c2cccc(OCc3cscn3)c2)CC1`: the INHIBITION was 17.8%.

As to `COCc1ncn(Cc2nc(-c3ccc(OC)cc3F)oc2C)n1`, the INHIBITION is on record as 8.86%.

In the case of `CCC(=O)N1CCC2(COCc3cnc(NCc4ccco4)nc32)C1` (stereo not drawn), the INHIBITION is listed as 6.55%.

As to `COCCN(Cc1ccoc1)C(=O)c1ccc(Cl)s1`, the INHIBITION came to 25.1%.

Turning to `O=C(CCN1CCc2[nH]nc(C(F)(F)F)c2C1)Nc1ccccc1`, the INHIBITION turned out to be 61.1%.

As for `CCn1ncc2c1CCCC2NCc1cccc2c1OCCO2` (stereo not drawn), the INHIBITION came out at 18.6%.

Consider `c1cnc(N2CCO[C@H]3[C@H](OCC4CCOCC4)CC[C@@H]32)nc1`, for which the INHIBITION is reported as 21.6%.

Take `Cn1cc(C2=NOC(C(=O)NC3(c4ccccc4)CCCC3)C2)cn1` (stereo not drawn): the INHIBITION is -6.975%.

In the case of `c1cncc(CN2CCCC(c3nnc(-c4cnccn4)o3)C2)c1` (stereo not drawn), the INHIBITION is listed as -22.6%.

Take `Cc1n[nH]c(C2CN(C(=O)c3cc(Cl)c[nH]3)CCO2)n1` (stereo not drawn): the INHIBITION is 31.6%.

In the case of `CCn1ccc(NC(=O)CN2C(=O)C(C)(C)c3ccccc32)n1`, the INHIBITION was found to be 23.1%.

For `CCOCCn1nc(C2CCNCC2)n(Cc2ccccc2)c1=O`, the INHIBITION was determined as 8.51%.

For the molecule `CN(C)c1nc2c(c(=O)[nH]1)CCN(C(=O)c1c[nH]c(=O)c(Cl)c1)C2`, the INHIBITION was found to be 51.1%.

For `O=C1NC2(CCN(Cc3cccs3)CC2)CC1c1ccncc1` (stereo not drawn), the INHIBITION was 59.1%.

Take `CCOc1ncccc1NC(=O)Nc1c(C)nn(C(C)C)c1C`: the INHIBITION came to 56.8%.

For `CCc1noc(C(C)N2CCN(Cc3noc(C)n3)CC2)n1` (stereo not drawn), the INHIBITION is reported as 61.3%.

For `O=C1[C@H]2CN(Cc3ccoc3)C[C@H]2CN1CCN1CCCC1`, the INHIBITION is 3.81%.

As for `Cc1nnc(C2CCN(C(=O)c3cnc4ccccc4n3)CC2)s1`, the INHIBITION is on record as 31.2%.

In the case of `CN1CCN(S(C)(=O)=O)c2ccc(F)cc21`, the INHIBITION stood at 21.8%.

For `Cc1[nH]ncc1C(=O)N1CCCC(c2ccn[nH]2)C1` (stereo not drawn), the INHIBITION is listed as 23.5%.

For the molecule `CC(C)N(CC(N)=O)C(=O)CCC(=O)c1ccc(F)cc1F`, the INHIBITION is on record as 23.7%.

For `CCOCC1CN(Cc2cnn(C)c2)Cc2ncn(CC3CC3)c21` (stereo not drawn), the INHIBITION turned out to be 33%.

Take `Cc1cccc(NC(=O)Cn2nc3ccccn3c2=O)c1C`: the INHIBITION is listed as -7.35%.

Take `CNC(=O)[C@@H]1C[C@@H](NC(=O)c2cn(C)nc2C)CN1Cc1sccc1C`: the INHIBITION turned out to be 25.8%.

Regarding `CC(C)CC(=O)N1CCc2nc(N3CCOCC3)nc(NC(C)C)c2C1`, the INHIBITION worked out at 52.9%.

As to `O=S1(=O)COCCN1Cc1ccc(Cl)c(Cl)c1`, the INHIBITION was -12.5%.

For the molecule `CCn1cc(-c2cc(C(F)(F)F)nn2CCC#N)cn1`, the INHIBITION is on record as 11.8%.

Consider `Fc1cccc(C2CCCN2Cc2nnnn2C2CC2)c1` (stereo not drawn), for which the INHIBITION is given as 31.1%.

Turning to `CCc1nc(CN2CCCC2C(=O)NC)cs1` (stereo not drawn), the INHIBITION worked out at 49%.
